Measurements taken from ChEMBL document CHEMBL1961873, “Compounds: GSK PKIS; Assays: Nanosyn kinase panel” (2012).

Columns and labels:
[1] = biological target: MAP/microtubule affinity-regulating kinase 3 (Homo sapiens) (UniProt P27448); details: at 1 µM;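 further: reported values are averaged percent inhibition of MARK3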
[2] = biological target: T1, MAP/microtubule affinity-regulating kinase 4 (Homo sapiens) (UniProt Q96L34); details: at 0.1 µM
T1 sequence (whole entry): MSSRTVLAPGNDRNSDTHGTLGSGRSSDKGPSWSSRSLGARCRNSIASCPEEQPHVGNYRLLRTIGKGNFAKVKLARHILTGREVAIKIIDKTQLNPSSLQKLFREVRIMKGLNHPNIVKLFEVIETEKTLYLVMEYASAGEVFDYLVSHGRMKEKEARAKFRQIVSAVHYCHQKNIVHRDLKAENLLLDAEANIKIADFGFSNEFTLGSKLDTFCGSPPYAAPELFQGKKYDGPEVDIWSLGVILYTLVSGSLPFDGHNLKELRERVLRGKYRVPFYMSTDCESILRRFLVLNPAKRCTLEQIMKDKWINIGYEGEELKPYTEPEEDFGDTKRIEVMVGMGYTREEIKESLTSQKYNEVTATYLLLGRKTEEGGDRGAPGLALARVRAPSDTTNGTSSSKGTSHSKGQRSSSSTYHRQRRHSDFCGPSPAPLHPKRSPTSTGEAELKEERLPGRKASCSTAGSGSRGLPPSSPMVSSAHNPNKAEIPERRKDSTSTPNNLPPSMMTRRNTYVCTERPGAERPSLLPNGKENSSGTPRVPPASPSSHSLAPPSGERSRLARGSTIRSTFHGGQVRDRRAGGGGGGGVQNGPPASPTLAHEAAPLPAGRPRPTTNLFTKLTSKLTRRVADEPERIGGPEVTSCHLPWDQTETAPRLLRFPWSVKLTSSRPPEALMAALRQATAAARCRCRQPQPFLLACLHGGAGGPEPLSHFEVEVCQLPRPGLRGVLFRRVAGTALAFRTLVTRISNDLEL

[3] = biological target: T1, MAP/microtubule affinity-regulating kinase 4 (Homo sapiens); details: at 1 µM
[4] = biological target: Maternal embryonic leucine zipper kinase (Homo sapiens) (UniProt Q14680); details: at 0.1 µM
Maternal embryonic leucine zipper kinase (Homo sapiens), sequence (Q14680 whole entry, looked up): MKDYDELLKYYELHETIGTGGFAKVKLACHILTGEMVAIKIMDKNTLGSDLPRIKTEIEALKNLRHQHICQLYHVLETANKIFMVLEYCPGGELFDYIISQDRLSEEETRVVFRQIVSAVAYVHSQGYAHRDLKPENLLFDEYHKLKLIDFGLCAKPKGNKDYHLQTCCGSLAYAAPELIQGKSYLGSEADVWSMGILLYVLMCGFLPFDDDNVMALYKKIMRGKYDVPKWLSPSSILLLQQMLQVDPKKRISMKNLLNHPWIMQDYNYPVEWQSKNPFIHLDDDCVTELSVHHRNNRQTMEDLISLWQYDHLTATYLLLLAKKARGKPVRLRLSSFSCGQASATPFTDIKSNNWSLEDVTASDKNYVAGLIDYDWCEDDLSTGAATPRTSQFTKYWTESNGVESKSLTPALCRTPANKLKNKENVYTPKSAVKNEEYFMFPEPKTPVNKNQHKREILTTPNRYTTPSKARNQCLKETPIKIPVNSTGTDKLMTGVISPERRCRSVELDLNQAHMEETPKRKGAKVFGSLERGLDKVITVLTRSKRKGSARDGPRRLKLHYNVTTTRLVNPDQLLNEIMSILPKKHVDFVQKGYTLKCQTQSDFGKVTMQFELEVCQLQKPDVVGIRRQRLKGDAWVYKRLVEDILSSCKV

[5] = biological target: Maternal embryonic leucine zipper kinase (Homo sapiens) (UniProt Q14680); details: at 1 µM
[6] = biological target: MAP kinase-interacting serine/threonine-protein kinase 1 (Homo sapiens) (UniProt Q9BUB5); details: at 0.1 µM
MAP kinase-interacting serine/threonine-protein kinase 1 (Homo sapiens), sequence (Q9BUB5 whole entry, looked up): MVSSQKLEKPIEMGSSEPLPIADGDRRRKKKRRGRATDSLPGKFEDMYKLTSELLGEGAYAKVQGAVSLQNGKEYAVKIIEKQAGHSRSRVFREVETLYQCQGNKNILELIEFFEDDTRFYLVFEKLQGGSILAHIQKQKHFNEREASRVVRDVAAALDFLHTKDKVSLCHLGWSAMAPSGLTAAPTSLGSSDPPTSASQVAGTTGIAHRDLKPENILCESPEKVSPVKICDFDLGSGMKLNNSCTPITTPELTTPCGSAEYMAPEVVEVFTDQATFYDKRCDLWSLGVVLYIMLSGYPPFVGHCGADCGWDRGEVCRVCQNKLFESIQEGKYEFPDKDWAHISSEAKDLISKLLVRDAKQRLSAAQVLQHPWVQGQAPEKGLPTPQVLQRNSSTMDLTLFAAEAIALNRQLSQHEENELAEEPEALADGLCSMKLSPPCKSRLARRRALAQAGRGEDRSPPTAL

[7] = biological target: MAP kinase-interacting serine/threonine-protein kinase 1 (Homo sapiens) (UniProt Q9BUB5); details: at 1 µM
[8] = biological target: MAP kinase-interacting serine/threonine-protein kinase 2 (Homo sapiens) (UniProt Q9HBH9); details: at 0.1 µM
MAP kinase-interacting serine/threonine-protein kinase 2 (Homo sapiens), sequence (Q9HBH9 whole entry, looked up): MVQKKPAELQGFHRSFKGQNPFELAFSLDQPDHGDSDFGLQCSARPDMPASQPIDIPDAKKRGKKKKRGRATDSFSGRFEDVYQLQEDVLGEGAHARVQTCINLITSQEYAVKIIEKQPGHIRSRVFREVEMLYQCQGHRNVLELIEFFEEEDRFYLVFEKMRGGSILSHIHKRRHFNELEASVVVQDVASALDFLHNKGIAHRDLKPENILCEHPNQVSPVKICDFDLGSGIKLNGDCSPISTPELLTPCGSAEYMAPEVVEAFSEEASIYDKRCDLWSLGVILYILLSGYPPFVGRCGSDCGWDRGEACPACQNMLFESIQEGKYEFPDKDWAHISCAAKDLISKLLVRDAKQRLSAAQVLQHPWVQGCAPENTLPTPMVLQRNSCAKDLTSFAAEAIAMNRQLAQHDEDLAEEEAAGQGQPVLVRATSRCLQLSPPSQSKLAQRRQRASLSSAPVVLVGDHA

[9] = biological target: MAP kinase-interacting serine/threonine-protein kinase 2 (Homo sapiens) (UniProt Q9HBH9); details: at 1 µM
[10] = biological target: Serine/threonine-protein kinase MARK2 (Homo sapiens) (UniProt Q7KZI7); details: at 0.1 µM
Serine/threonine-protein kinase MARK2 (Homo sapiens), sequence (Q7KZI7 whole entry, the tested form may be a part): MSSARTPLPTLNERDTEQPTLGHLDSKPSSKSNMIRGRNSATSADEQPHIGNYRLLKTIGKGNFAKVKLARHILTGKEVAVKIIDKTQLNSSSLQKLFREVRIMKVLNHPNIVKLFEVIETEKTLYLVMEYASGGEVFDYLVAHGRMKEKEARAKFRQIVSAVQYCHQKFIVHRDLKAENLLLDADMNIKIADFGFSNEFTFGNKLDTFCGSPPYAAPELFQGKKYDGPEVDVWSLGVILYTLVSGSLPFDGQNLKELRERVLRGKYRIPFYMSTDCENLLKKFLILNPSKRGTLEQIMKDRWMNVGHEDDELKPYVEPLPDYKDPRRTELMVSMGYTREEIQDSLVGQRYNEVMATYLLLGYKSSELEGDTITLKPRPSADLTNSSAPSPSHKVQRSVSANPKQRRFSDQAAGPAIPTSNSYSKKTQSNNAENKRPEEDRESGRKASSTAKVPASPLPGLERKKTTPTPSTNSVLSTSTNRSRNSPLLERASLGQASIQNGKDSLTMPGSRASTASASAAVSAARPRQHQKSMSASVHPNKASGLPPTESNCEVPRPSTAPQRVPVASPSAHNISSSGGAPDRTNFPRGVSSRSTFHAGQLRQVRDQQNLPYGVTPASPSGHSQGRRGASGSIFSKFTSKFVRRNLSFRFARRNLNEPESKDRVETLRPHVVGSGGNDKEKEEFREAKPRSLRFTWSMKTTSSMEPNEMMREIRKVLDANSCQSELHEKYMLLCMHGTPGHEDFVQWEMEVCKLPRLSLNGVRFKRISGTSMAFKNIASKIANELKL

[11] = biological target: Serine/threonine-protein kinase MARK2 (Homo sapiens) (UniProt Q7KZI7); details: at 1 µM
[12] = biological target: PAS domain-containing serine/threonine-protein kinase (Homo sapiens) (UniProt Q96RG2); details: at 0.1 µM
PAS domain-containing serine/threonine-protein kinase (Homo sapiens), sequence (Q96RG2 whole entry, the tested form may be a part, canonical isoform): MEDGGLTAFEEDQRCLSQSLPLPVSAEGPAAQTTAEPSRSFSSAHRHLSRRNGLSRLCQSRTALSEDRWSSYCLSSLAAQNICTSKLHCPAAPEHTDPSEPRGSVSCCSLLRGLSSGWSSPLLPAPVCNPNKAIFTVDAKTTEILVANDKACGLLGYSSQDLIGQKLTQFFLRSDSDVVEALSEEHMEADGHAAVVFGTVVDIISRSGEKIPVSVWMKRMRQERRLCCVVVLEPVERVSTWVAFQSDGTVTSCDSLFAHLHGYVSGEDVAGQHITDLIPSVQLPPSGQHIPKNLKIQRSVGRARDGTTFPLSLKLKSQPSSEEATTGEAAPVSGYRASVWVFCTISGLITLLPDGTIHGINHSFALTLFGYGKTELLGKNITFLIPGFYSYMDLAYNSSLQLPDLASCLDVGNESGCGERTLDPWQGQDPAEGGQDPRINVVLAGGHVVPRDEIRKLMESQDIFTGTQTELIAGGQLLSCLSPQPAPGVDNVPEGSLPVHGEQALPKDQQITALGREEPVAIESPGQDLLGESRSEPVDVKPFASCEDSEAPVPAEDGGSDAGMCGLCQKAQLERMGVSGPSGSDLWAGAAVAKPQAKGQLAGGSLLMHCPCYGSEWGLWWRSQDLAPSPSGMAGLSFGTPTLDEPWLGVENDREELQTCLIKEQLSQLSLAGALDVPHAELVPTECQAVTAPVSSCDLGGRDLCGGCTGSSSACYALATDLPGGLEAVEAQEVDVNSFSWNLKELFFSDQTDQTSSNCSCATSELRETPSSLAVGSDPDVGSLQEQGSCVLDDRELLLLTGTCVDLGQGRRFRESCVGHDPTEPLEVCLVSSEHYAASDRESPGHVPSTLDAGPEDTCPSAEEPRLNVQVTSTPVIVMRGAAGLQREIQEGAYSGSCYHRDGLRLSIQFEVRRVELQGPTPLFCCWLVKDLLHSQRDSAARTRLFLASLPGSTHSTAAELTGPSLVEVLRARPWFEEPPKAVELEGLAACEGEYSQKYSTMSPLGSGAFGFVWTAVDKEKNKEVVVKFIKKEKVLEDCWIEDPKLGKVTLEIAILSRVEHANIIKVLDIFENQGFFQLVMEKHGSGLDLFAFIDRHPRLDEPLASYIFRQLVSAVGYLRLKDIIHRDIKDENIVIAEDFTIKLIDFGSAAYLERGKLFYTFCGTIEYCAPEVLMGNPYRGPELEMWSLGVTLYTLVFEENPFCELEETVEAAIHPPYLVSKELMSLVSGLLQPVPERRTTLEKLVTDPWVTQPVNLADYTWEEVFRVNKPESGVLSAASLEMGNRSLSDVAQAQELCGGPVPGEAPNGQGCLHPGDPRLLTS

[13] = biological target: PAS domain-containing serine/threonine-protein kinase (Homo sapiens) (UniProt Q96RG2); details: at 1 µM
[14] = biological target: Phosphorylase b kinase gamma catalytic chain, skeletal muscle/heart isoform (Homo sapiens) (UniProt Q16816); details: at 0.1 µM
Phosphorylase b kinase gamma catalytic chain, skeletal muscle/heart isoform (Homo sapiens), sequence (Q16816 whole entry, looked up, canonical isoform): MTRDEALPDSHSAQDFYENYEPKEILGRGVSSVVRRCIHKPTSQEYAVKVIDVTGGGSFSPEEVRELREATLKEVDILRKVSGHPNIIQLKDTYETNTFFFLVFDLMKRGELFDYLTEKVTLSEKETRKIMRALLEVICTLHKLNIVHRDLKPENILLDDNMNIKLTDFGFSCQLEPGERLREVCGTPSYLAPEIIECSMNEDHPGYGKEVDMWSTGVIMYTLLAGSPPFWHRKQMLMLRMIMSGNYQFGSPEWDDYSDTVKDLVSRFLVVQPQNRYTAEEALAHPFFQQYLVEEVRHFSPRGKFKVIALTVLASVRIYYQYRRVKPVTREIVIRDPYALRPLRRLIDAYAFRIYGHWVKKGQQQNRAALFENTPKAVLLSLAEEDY

[15] = biological target: Phosphorylase b kinase gamma catalytic chain, skeletal muscle/heart isoform (Homo sapiens) (UniProt Q16816); details: at 1 µM
[16] = biological target: T2, Phosphorylase b kinase gamma catalytic chain, liver/testis isoform (Homo sapiens) (UniProt P15735); details: at 0.1 µM
T2 sequence (whole entry): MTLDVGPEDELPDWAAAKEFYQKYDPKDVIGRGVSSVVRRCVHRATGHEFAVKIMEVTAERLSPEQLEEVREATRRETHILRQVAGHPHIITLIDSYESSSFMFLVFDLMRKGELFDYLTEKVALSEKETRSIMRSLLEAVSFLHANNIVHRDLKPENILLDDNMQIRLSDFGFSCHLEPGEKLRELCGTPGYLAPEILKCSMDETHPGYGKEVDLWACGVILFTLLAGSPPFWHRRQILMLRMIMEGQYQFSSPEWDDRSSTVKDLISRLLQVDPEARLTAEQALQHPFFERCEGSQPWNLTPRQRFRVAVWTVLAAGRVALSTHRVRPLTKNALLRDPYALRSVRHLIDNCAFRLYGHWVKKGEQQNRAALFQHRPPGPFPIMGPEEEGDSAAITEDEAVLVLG

[17] = biological target: T2, Phosphorylase b kinase gamma catalytic chain, liver/testis isoform (Homo sapiens); details: at 1 µM
[18] = biological target: Serine/threonine-protein kinase pim-1 (Homo sapiens) (UniProt P11309); details: at 0.1 µM
Serine/threonine-protein kinase pim-1 (Homo sapiens), sequence (P11309 whole entry, looked up): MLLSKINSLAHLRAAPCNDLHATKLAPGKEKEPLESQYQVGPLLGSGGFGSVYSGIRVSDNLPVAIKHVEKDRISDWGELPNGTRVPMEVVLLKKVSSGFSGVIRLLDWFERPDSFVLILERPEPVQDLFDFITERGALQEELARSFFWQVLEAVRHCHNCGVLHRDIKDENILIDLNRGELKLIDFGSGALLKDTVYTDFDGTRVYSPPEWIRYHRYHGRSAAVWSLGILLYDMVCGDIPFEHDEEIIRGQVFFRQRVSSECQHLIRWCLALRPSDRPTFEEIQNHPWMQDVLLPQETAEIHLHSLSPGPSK

[19] = biological target: Serine/threonine-protein kinase pim-1 (Homo sapiens) (UniProt P11309); details: at 1 µM
[20] = biological target: Serine/threonine-protein kinase pim-2 (Homo sapiens) (UniProt Q9P1W9); details: at 0.1 µM;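 further: reported value is the mean percent inhibition of PIM2, measured in the GSK PKIS kinase inhibitor set screen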
Serine/threonine-protein kinase pim-2 (Homo sapiens), sequence (Q9P1W9 whole entry, looked up): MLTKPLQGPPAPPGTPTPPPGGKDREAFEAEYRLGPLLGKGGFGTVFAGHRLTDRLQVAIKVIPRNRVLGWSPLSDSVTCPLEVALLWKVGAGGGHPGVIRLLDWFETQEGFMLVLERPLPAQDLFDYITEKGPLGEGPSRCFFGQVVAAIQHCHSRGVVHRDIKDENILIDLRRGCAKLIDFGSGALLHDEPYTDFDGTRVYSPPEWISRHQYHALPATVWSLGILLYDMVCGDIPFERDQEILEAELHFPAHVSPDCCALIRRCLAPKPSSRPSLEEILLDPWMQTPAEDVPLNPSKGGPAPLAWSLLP

Structure (SMILES) | inhibition [1] [%] | inhibition [2] [%] | inhibition [3] [%] | inhibition [4] [%] | inhibition [5] [%] | inhibition [6] [%] | inhibition [7] [%] | inhibition [8] [%] | inhibition [9] [%] | inhibition [10] [%] | inhibition [11] [%] | inhibition [12] [%] | inhibition [13] [%] | inhibition [14] [%] | inhibition [15] [%] | inhibition [16] [%] | inhibition [17] [%] | inhibition [18] [%] | inhibition [19] [%] | inhibition [20] [%]
CCCN1CCCC(c2ccc(Nc3nc(Nc4cc(F)ccc4C(N)=O)c4cc[nH]c4n3)c(OC)c2)C1 (stereo not given) | 68.3 | 7.3 | 40.7 | 24 | 75.2 | 3.82 | 5.92 | 1.87 | 2.51 | 6.68 | 40 | -0.3 | 8.59 | 51.2 | 77.8 | 26.9 | 67.6 | 11.7 | 50.8 | 0.9
FC(F)(F)c1ccc(-c2nn3ncccc3c2-c2ccnc(Nc3ccc4c(c3)OCCO4)n2)cc1 | 11.2 | 4.98 | 6.4 | -0.41 | -0.13 | 6.66 | 10.9 | 6.24 | 9.7 | 6.43 | 4.45 | 6.37 | 10.9 | 7.07 | 8.64 | 0.59 | 6.97 | 0.47 | 1.86 | 6.45
Cc1ccc(Nc2ccnc(Nc3cccc(C(N)=O)c3)n2)cc1O | 12.5 | 1.68 | 6.22 | 2.96 | 7.7 | 2.87 | 13.4 | 2.08 | 16.7 | 0.4 | 3.99 | 0.66 | 0.18 | 1.96 | 10.4 | 4.75 | 6.26 | 0.14 | 1.49 | -4.07
COc1cc2ncnc(Nc3ccc4c(cnn4Cc4ccccc4)c3)c2cc1OC | 2.6 | 1.05 | 3.55 | 3.54 | 8.01 | 2.44 | 18 | 0.99 | 17.1 | -0.07 | 3.96 | 0.55 | -0.09 | 3.79 | 8.41 | 2.67 | 2.41 | 0.14 | 1.19 | 0.05
O=S(=O)(CCOCc1ccc(-c2ccc3ncnc(Nc4ccc(OCc5cccc(F)c5)c(Cl)c4)c3c2)o1)c1ccccc1 | 1.33 | 1.36 | 3.69 | 3.07 | 7.12 | 1.49 | 4.07 | -0.55 | 4.88 | -0.42 | 3.35 | -0.23 | -0.13 | 1.12 | 5.02 | 1.75 | -0.77 | 1.1 | 2.1 | 0.88
CN1CCN(C(=O)c2ccc(NC(=O)Nc3ccc(N(C)c4ccnc(Nc5ccc(CS(C)(=O)=O)cc5)n4)cc3)cc2)CC1 | 20.3 | 2.48 | 17.1 | 0.8 | 13.2 | 2.8 | 13.1 | 5.75 | 33.8 | 0.98 | 8.38 | -0.3 | 0.27 | -1.64 | 1.5 | 2.03 | 3.05 | 0.58 | -0.28 | -0.2
